The panel holds about 79,000 compounds, 15% with a hit somewhere; the sample as a whole holds those more often. Active and inactive are the calls of the source. Rule as the data show it: active = growth inhibition above about 70%; inactive = the rest.
Columns and labels:
[1] = NCI Yeast Anticancer Drug Screen. Data for the mec2-1 strain (AID 157); conditions: S. cerevisiae mec2-1 strain, active compounds read high
Method in brief: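 Growth inhibition is read against vehicle-treated controls after compound exposure of the mec2-1 yeast strain, which is defective in DNA damage repair or cell cycle control.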

[2] = NCI Yeast Anticancer Drug Screen. Data for the rad14 strain (AID 159);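 also: 0% = growth of vehicle-treated control cultures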; conditions: S. cerevisiae rad14 strain growth inhibition, active compounds read high
Method in brief: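 Yeast cells carrying a defined DNA-repair defect were exposed to compounds, and growth inhibition was calculated relative to vehicle-treated control cultures.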

[3] = NCI Yeast Anticancer Drug Screen. Data for the sgs1 mgt1 strain (AID 161);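 also: 0% = growth of cultures given vehicle only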; conditions: S. cerevisiae sgs1 mgt1 strain, active compounds read high
Method in brief: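 Percent growth inhibition was derived by comparing compound-exposed mutant yeast with vehicle-exposed cultures. The strain carries alterations in DNA damage repair.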

[4] = NCI Yeast Anticancer Drug Screen. Data for the CLN2oe strain (AID 163);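 also: 0% = growth of vehicle-only control cultures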; conditions: S. cerevisiae CLN2oe strain, active compounds read high
Method in brief: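 Compound-treated yeast; growth vs vehicle ctrl = % inhibition. Genetically altered strain (cell-cycle control).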

[5] = NCI Yeast Anticancer Drug Screen. Data for the cln2 rad14 strain (AID 165);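 also: 0% = growth equal to vehicle treated cultures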; conditions: S. cerevisiae cln2 rad14 strain, active compounds read high
Method in brief: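 Growth inhibition, relative to vehicle-treated controls, is the read-out. The test organism is a yeast strain with defined genetic alterations, cln2 rad14.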

[6] = NCI Yeast Anticancer Drug Screen. Data for the bub3 strain (AID 167); conditions: S. cerevisiae bub3 mutant strain, active compounds read high
Method in brief: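 Compounds were applied to a genetically altered yeast strain carrying a cell-cycle control defect. Growth inhibition was scored against vehicle-treated controls.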

[7] = NCI Yeast Anticancer Drug Screen. Data for the wt2 strain (AID 169);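 also: 0% = growth of vehicle-treated yeast cultures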; conditions: S. cerevisiae wt2 strain growth inhibition, active compounds read high
Method in brief: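 Compound exposure of yeast; growth compared with vehicle controls; inhibition reported.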

[8] = NCI Yeast Anticancer Drug Screen. Data for the mlh1 strain (AID 171);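 also: 0% = growth of vehicle-treated control cultures of the same strain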; conditions: S. cerevisiae mlh1 strain growth inhibition, active compounds read high
Method in brief: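 Compounds are applied to a genetically altered yeast strain, and its growth is compared with that of vehicle-treated cultures to give percent inhibition.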

[9] = NCI Yeast Anticancer Drug Screen. Data for the sgs1 strain (AID 173);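 also: 0% = growth of vehicle-only control cultures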; conditions: S. cerevisiae sgs1 mutant, active compounds read high
Method in brief: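 Compounds applied to genetically altered yeast; growth compared with vehicle-treated cultures to give % inhibition.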

[10] = NCI Yeast Anticancer Drug Screen. Data for the mlh1 rad18 strain (AID 175); conditions: S. cerevisiae mlh1 rad18 strain growth inhibition, active compounds read high
Method in brief: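 Cells of a genetically altered yeast strain, deficient in DNA damage repair, were treated with compound. Their growth was then compared with that of vehicle-treated cultures to give inhibition.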

[11] = NCI Yeast Anticancer Drug Screen. Data for the rad18 strain (AID 177); conditions: S. cerevisiae rad18 mutant growth inhibition, active compounds read high
Method in brief: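 Compounds are applied to a repair-deficient yeast strain, and growth is compared with that of vehicle-treated cultures to give percent inhibition.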

[12] = NCI Yeast Anticancer Drug Screen. Data for the rad52 strain (AID 147);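 also: 0% = growth of vehicle-treated control cultures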; conditions: S. cerevisiae rad52 mutant growth inhibition, active compounds read high
Method in brief: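 DNA repair-defective yeast; compound exposure; growth scored against vehicle controls.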

[13] = NCI Yeast Anticancer Drug Screen. Data for the wt1 strain (AID 149);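 also: 0% = growth of vehicle-treated wt1 cultures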; conditions: S. cerevisiae wt1 strain (SPY 50644) growth inhibition, active compounds read high
Method in brief: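 Yeast wt1 strain exposed to compounds; growth inhibition measured relative to vehicle-treated controls.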

[14] = NCI Yeast Anticancer Drug Screen. Data for the rad50EPP+ strain (AID 151);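 also: 0% = growth of vehicle-treated control cultures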; conditions: S. cerevisiae rad50 mutant strain, active compounds read high
Method in brief: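 rad50EPP+ yeast treated with test compounds. Readout: growth vs vehicle control.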

[15] = NCI Yeast Anticancer Drug Screen. Data for the mgt1 strain (AID 153); conditions: S. cerevisiae mgt1 mutant growth inhibition, active compounds read high
Method in brief: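 Growth inhibition relative to vehicle controls was scored for the mgt1 yeast strain after compound exposure.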

[16] = NCI Yeast Anticancer Drug Screen. Data for the rad50 strain (AID 155);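 also: 0% = growth of vehicle-only cultures of the same strain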; conditions: S. cerevisiae rad50 strain growth inhibition, active compounds read high
Method in brief: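 Yeast carrying a defined DNA repair defect were exposed to test compounds, and growth was compared with vehicle-treated controls to give percent inhibition.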

[17] = at 5.0 µM (retest, dose inferred, filed as 0.5)
[18] = at 50.0 µM (retest, dose inferred, filed as 5.0)

Measured: growth inhibition

Cc1ccc(S(=O)(=O)NC(=O)C2C(=O)CC3(CCCCC3)CC2=O)cc1
active: [1]; at 33.0 µM 79% | [1]; at 100.0 µM 83% | [2]; at 33.0 µM 82% | [2]; at 100.0 µM 86% | [4]; at 33.0 µM 77% | [4]; at 100.0 µM 84% | [6]; at 33.0 µM 72% | [6]; at 100.0 µM 74% | [7]; at 33.0 µM 84% | [7]; at 100.0 µM 83% | [8]; at 33.0 µM 82% | [8]; at 100.0 µM 88% | [9]; at 100.0 µM 79% | [10]; [18] 71%
inactive: [1]; [17] 12% | [1]; at 11.0 µM 20% | [1]; [18] 26% | [1]; at 50.0 µM 30.1% | [2]; at 1.2 µM -29% | [2]; at 3.7 µM -44% | [2]; at 11.0 µM 3% | [3]; [17] 11% | [3]; [18] 21% | [3]; at 50.0 µM -16.6% | [4]; at 1.2 µM -12% | [4]; at 3.7 µM 1% | [4]; at 11.0 µM 4% | [5]; [17] 5% | [5]; [18] -1% | [5]; at 50.0 µM -8.9% | [6]; at 1.2 µM -5% | [6]; at 3.7 µM 23% | [6]; [17] 20% | [6]; at 11.0 µM 5% | [6]; [18] 16% | [6]; at 50.0 µM -17.9% | [7]; at 1.2 µM -39% | [7]; at 3.7 µM -28% | [7]; at 11.0 µM 20% | [8]; at 1.2 µM -2% | [8]; at 3.7 µM -11% | [8]; at 11.0 µM 13% | [9]; at 1.2 µM -12% | [9]; at 3.7 µM -8% | [9]; at 11.0 µM 4% | [9]; at 33.0 µM 68% | [10]; [17] 42% | [10]; at 50.0 µM -61.4% | [11]; at 1.2 µM -15% | [11]; at 3.7 µM -2% | [11]; at 11.0 µM -16% | [11]; at 33.0 µM 14% | [11]; at 100.0 µM 48%

CCCC/C=C1\CCC(CN2CCCC2)C1=O (centres undefined)
inactive: [12]; at 1.2 µM -18% | [12]; at 3.7 µM -24% | [12]; at 11.0 µM -10% | [12]; at 33.0 µM 17% | [13]; at 1.2 µM -10% | [13]; at 3.7 µM -17% | [13]; at 11.0 µM 9% | [13]; at 33.0 µM 16% | [13]; at 100.0 µM 26% | [14]; at 1.2 µM -4% | [14]; at 3.7 µM -6% | [14]; at 11.0 µM -8% | [14]; at 33.0 µM 10% | [15]; at 1.2 µM 21% | [15]; at 3.7 µM 21% | [15]; at 11.0 µM 39% | [15]; at 33.0 µM 62% | [16]; at 1.2 µM 7% | [16]; at 3.7 µM 25% | [16]; [17] 40% | [16]; at 11.0 µM 20% | [16]; at 33.0 µM 40% | [16]; [18] 44% | [1]; at 1.2 µM 0% | [1]; at 3.7 µM 7% | [1]; [17] 4% | [1]; at 11.0 µM 27% | [1]; at 33.0 µM 23% | [1]; [18] 35% | [1]; at 50.0 µM 59.2% | [2]; at 1.2 µM 28% | [2]; at 3.7 µM 44% | [2]; at 11.0 µM 66% | [3]; [17] 18% | [3]; [18] 51% | [4]; at 1.2 µM 28% | [4]; at 3.7 µM 48% | [4]; at 11.0 µM 49% | [5]; [17] 39% | [5]; [18] 55% | [6]; at 1.2 µM 1% | [6]; at 3.7 µM 33% | [6]; [17] 50% | [6]; at 11.0 µM 39% | [6]; at 33.0 µM 63% | [7]; at 1.2 µM -33% | [7]; at 3.7 µM -17% | [7]; at 11.0 µM -3% | [7]; at 33.0 µM 20% | [8]; at 1.2 µM 22% | [8]; at 3.7 µM 36% | [8]; at 11.0 µM 56% | [9]; at 1.2 µM -1% | [9]; at 3.7 µM 22% | [9]; at 11.0 µM 44% | [9]; at 33.0 µM 67% | [10]; [17] 41% | [11]; at 1.2 µM -3% | [11]; at 3.7 µM 15% | [11]; at 11.0 µM 34% | [11]; at 33.0 µM 65%
active: [12]; at 100.0 µM 79% | [14]; at 100.0 µM 76% | [15]; at 100.0 µM 95% | [16]; at 50.0 µM 83% | [16]; at 100.0 µM 79% | [1]; at 100.0 µM 85% | [2]; at 33.0 µM 82% | [2]; at 100.0 µM 93% | [3]; at 50.0 µM 78.2% | [4]; at 33.0 µM 70% | [4]; at 100.0 µM 79% | [5]; at 50.0 µM 73.3% | [6]; [18] 81% | [6]; at 50.0 µM 80.7% | [6]; at 100.0 µM 94% | [7]; at 100.0 µM 74% | [8]; at 33.0 µM 76% | [8]; at 100.0 µM 97% | [9]; at 100.0 µM 94% | [10]; [18] 80% | [10]; at 50.0 µM 73.5% | [11]; at 100.0 µM 92%

Cc1oc2ccccc2c(=O)c1Cn1nnc2ccccc21
inactive: [12]; at 1.2 µM -1% | [12]; at 3.7 µM -2% | [12]; at 11.0 µM 0% | [12]; at 33.0 µM 9% | [12]; at 100.0 µM 56% | [13]; at 1.2 µM -2% | [13]; at 3.7 µM -1% | [13]; at 11.0 µM -2% | [13]; at 33.0 µM -6% | [13]; at 100.0 µM 6% | [14]; at 1.2 µM -1% | [14]; at 3.7 µM 3% | [14]; at 11.0 µM 8% | [14]; at 33.0 µM 17% | [14]; at 100.0 µM 35% | [15]; at 1.2 µM 0% | [15]; at 3.7 µM 2% | [15]; at 11.0 µM 0% | [15]; at 33.0 µM 2% | [15]; at 100.0 µM 26% | [16]; at 1.2 µM -3% | [16]; at 3.7 µM -1% | [16]; [17] -20% | [16]; at 11.0 µM -1% | [16]; at 33.0 µM 13% | [16]; [18] 47% | [16]; at 50.0 µM 4.55% | [1]; at 1.2 µM -2% | [1]; at 3.7 µM -3% | [1]; [17] 1% | [1]; at 11.0 µM -2% | [1]; at 33.0 µM 1% | [1]; [18] 5% | [1]; at 50.0 µM 14.6% | [1]; at 100.0 µM 36% | [2]; at 1.2 µM -1% | [2]; at 3.7 µM -1% | [2]; at 11.0 µM 1% | [2]; at 33.0 µM 8% | [2]; at 100.0 µM 36% | [3]; [17] -1% | [3]; [18] 22% | [3]; at 50.0 µM 16.9% | [4]; at 1.2 µM 0% | [4]; at 3.7 µM 0% | [4]; at 11.0 µM -4% | [4]; at 33.0 µM -5% | [4]; at 100.0 µM 19% | [5]; [17] 9% | [5]; [18] 50% | [5]; at 50.0 µM 15.7% | [6]; at 1.2 µM -1% | [6]; at 3.7 µM -2% | [6]; [17] 3% | [6]; at 11.0 µM 0% | [6]; at 33.0 µM 10% | [6]; [18] 41% | [6]; at 50.0 µM 21.9% | [6]; at 100.0 µM 67% | [7]; at 1.2 µM -2% | [7]; at 3.7 µM -2% | [7]; at 11.0 µM -1% | [7]; at 33.0 µM 0% | [7]; at 100.0 µM 32% | [8]; at 1.2 µM -1% | [8]; at 3.7 µM -2% | [8]; at 11.0 µM -2% | [8]; at 33.0 µM 1% | [8]; at 100.0 µM 43% | [9]; at 1.2 µM 0% | [9]; at 3.7 µM 1% | [9]; at 11.0 µM 2% | [9]; at 33.0 µM 12% | [9]; at 100.0 µM 68% | [10]; [17] -1% | [10]; [18] 27% | [10]; at 50.0 µM -11.3% | [11]; at 1.2 µM -2% | [11]; at 3.7 µM -2% | [11]; at 11.0 µM 1% | [11]; at 33.0 µM 15% | [11]; at 100.0 µM 55%
active: [16]; at 100.0 µM 73%
